{"source": "PubChem BioAssay AID687030", "about": "(Broad Institute, 2013)", "note": "Hit rate of the full screen: of about 1,400 compounds, about 10 (0.7%) were called active. The list is a sample of the results. Entries with a potency or affinity are not part of this list. Unmarked numbers belong to inactive results. The rule behind the calls is not given here.", "data": [{"assay": "BHK-21 cell toxicity, dose response, cytotoxicity control, plate reader, cherry-pick samples (AID 687030);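 note: cells were exposed to compound for three days before reading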", "conditions": "BHK-21 cells; series mostly up to 19.5 µM; activity change, negative = toxicity: at the top concentration", "values": [{"smiles": "C=CCC1NS(=O)(=O)OC(COC)C1C", "note": "(stereo not drawn)", "activity change, negative = toxicity": "7.81%"}, {"smiles": "COCCCNc1oc(-c2ccccc2F)nc1C#N", "activity change, negative = toxicity": "-1.28%"}, {"smiles": "COc1ccc(-c2cc(NC=O)c3ncc(-c4cc(OC)c(OC)c(OC)c4)n3c2)c(OC)c1", "activity change, negative = toxicity": "-22.7%"}, {"smiles": "COC(=O)C(Cc1csc2ccc(Cl)cc12)NC(=O)c1ccc(Cl)cc1", "note": "(stereo not drawn)", "activity change, negative = toxicity": "1.57%"}, {"smiles": "COc1ccc(NC(=O)N[C@@H]2CC[C@@H](CCNS(=O)(=O)c3cccc(Cl)c3)O[C@@H]2CO)cc1", "activity change, negative = toxicity": "8.65%"}, {"smiles": "COc1ccc(NC(=O)N[C@H]2CC[C@@H](CCn3cc(C4(O)CCCC4)nn3)O[C@@H]2CO)cc1", "activity change, negative = toxicity": "-4.13%"}, {"smiles": "O=C(c1cccc(Cl)c1)N1CCC2(CC1)NCCc1[nH]cnc12", "activity change, negative = toxicity": "-0.584%"}, {"smiles": "O=C(NCCN1CCOCC1)c1ccc2c(c1)N(Cc1ccc(F)cc1)C(=O)CS2", "activity change, negative = toxicity": "-1.79%"}, {"smiles": "Cc1ccc(C(=O)NCC(=O)NCC(c2cccs2)N2CCOCC2)cc1C", "note": "(stereo not drawn)", "activity change, negative = toxicity": "-3.9%"}, {"smiles": "C[C@@H]1CN([C@H](C)CO)C(=O)c2cc(NC(=O)Nc3ccc(C(F)(F)F)cc3)ccc2O[C@H]1CN(C)C(=O)NC1CCCCC1", "activity change, negative = toxicity": "-6.24%"}, {"smiles": "CCCN(C)C1CN(Cc2cn(Cc3ccc(C)cc3)nn2)S(=O)(=O)C1", "note": "(stereo not drawn)", "activity change, negative = toxicity": "1.6%"}, {"smiles": "COc1ccccc1N1CCN(Cc2cnc3ccc(Cl)cn23)CC1", "activity change, negative = toxicity": "5.21%"}, {"smiles": "C[C@H]1CN([C@@H](C)CO)C(=O)c2cccc(NC(=O)C3CCCCC3)c2O[C@@H]1CN(C)Cc1ccc(C(=O)Nc2ccccc2N)cc1", "activity change, negative = toxicity": "-1.15%"}, {"smiles": "C[C@@H]1CCCCO[C@@H](CN(C)C(=O)Nc2cccc3ccccc23)[C@H](C)CN([C@H](C)CO)C(=O)c2cc(NC(=O)CCC(F)(F)F)ccc2O1", "activity change, negative = toxicity": "4.27%"}, {"smiles": "CCOC(=O)C1CCCN(c2c(N3CCOCC3)c(=O)c2=O)C1", "note": "(stereo not drawn)", "activity change, negative = toxicity": "1.44%"}, {"smiles": "O=C(CN1CCN(C(=O)C2CCC2)CC1)Nc1ccc(F)cc1", "activity change, negative = toxicity": "-23.3%"}, {"smiles": "CCCCNC(=O)O[C@H]1C[C@@H]2CCN3C(=O)CCC[C@H]([C@H]1Cc1ccccc1)[C@H]23", "activity change, negative = toxicity": "-3.09%"}, {"smiles": "Cn1cnc(S(=O)(=O)N[C@@H]2CC[C@H](CC(=O)NCC3CCCCC3)O[C@@H]2CO)c1", "activity change, negative = toxicity": "-3.49%"}, {"smiles": "CCC1(c2ccccc2)NC(=O)N(CC(=O)Nc2ccccc2C(=O)N2CCCCC2)C1=O", "note": "(stereo not drawn)", "activity change, negative = toxicity": "5.31%"}, {"smiles": "CS(=O)(=O)c1cccc(-c2nnc(NC(=O)c3ccc(S(=O)(=O)N4CCCC4)cc3)o2)c1", "activity change, negative = toxicity": "3.15%"}, {"smiles": "Clc1cc(Br)ccc1OCCOCCN1CCCC1", "activity change, negative = toxicity": "1.69%"}, {"smiles": "Clc1cc(Br)ccc1OCCCn1ccnc1", "activity change, negative = toxicity": "-1.16%"}, {"smiles": "c1cc(-c2ccc(N3CCOCC3)cc2)n2cnnc2c1", "activity change, negative = toxicity": "2.6%"}, {"smiles": "COc1ccc(C2CC(c3ccccc3)=NN2S(=O)(=O)c2ccccc2)c(OC)c1", "note": "(stereo not drawn)", "activity change, negative = toxicity": "5.02%"}, {"smiles": "O=C(C[C@@H]1CC[C@@H]2[C@H](COC[C@H](O)CN2CC2CCOCC2)O1)N1CCOCC1", "activity change, negative = toxicity": "-3.67%"}, {"smiles": "C[C@H](NC(=O)CCCOc1ccc(Cl)cc1Cl)c1nnc2ccccn12", "activity change, negative = toxicity": "-0.687%"}, {"smiles": "Cc1ccc(NC(=O)c2nc[nH]c2C(=O)N[C@@H](C)C(=O)OC(C)(C)C)cc1", "activity change, negative = toxicity": "-2.08%"}, {"smiles": "Cc1ccc(NC(=O)c2ccc3c(c2)OCO3)cc1Cl", "activity change, negative = toxicity": "2.36%"}, {"smiles": "COc1ccc(OC)c(CN2C(=O)CN(S(C)(=O)=O)CC2(C)C(=O)NCc2ccccc2)c1", "note": "(stereo not drawn)", "activity change, negative = toxicity": "6.21%"}, {"smiles": "CNC(=O)C[C@H]1CC[C@@H]2[C@H](COC[C@@H](O)CN2C(=O)Nc2ccc3c(c2)OCO3)O1", "activity change, negative = toxicity": "-2.76%"}, {"smiles": "CN(C)C1(CNC(=O)C2CCN(S(=O)(=O)c3ccccc3C(F)(F)F)CC2)CCCCC1", "activity change, negative = toxicity": "-1.27%"}, {"smiles": "CC(C)(C)c1ccc(NC(=O)NC2CCCc3ccccc32)cc1", "note": "(stereo not drawn)", "activity change, negative = toxicity": "5.49%"}, {"smiles": "Cc1ccnc(NC(=O)c2ccc(Cl)c(S(=O)(=O)N3CCCC3)c2)c1", "activity change, negative = toxicity": "1.18%"}, {"smiles": "COc1cccc(NC(=O)CN(C)C(=O)c2cccc(S(=O)(=O)N3c4ccccc4CC3C)c2)c1", "note": "(stereo not drawn)", "activity change, negative = toxicity": "-7.69%"}, {"smiles": "O=C(O)[C@]1(S(=O)(=O)c2ccccc2)C[C@@H]2ON=C(c3cccc(Br)c3)[C@@H]2C1", "activity change, negative = toxicity": "-0.71%"}, {"smiles": "COc1cccc(-c2ncc3ccccc3c2COC(=O)c2ccc(F)cc2)c1", "activity change, negative = toxicity": "-5.22%"}, {"smiles": "COc1ccc(C(N)c2csc(Nc3cc(Oc4ccccc4)ncn3)n2)cc1", "note": "(stereo not drawn)", "activity change, negative = toxicity": "2.64%"}, {"smiles": "CCN1[C@H](C(=O)NCCCN(C)C)[C@@H](CO)[C@@H]2Cn3c(ccc(-c4cccc(F)c4)c3=O)[C@@H]21", "activity change, negative = toxicity": "-0.329%"}, {"smiles": "Cc1nc(CCNC(=O)CC2C(=O)NCCN2CC(C)C)nc2c1CCC2", "note": "(stereo not drawn)", "activity change, negative = toxicity": "1.12%"}, {"smiles": "CCCS(=O)(=O)N1CCCC(C(=O)NCCc2cccc(C)c2)C1", "note": "(stereo not drawn)", "activity change, negative = toxicity": "-3.14%"}, {"smiles": "C[C@@H]1CN([C@@H](C)CO)S(=O)(=O)c2ccc(-c3ccncc3)cc2O[C@H]1CN(C)C(=O)CC1CC1", "activity change, negative = toxicity": "-5.55%"}, {"smiles": "N#C[C@@H]1[C@H](c2ccc(-c3ccccc3F)cc2)[C@H](CO)N1C(=O)C1CC1", "activity change, negative = toxicity": "-10.2% [at 21 µM]"}, {"smiles": "CC(=O)NC[C@H]1[C@H](c2ccc(-c3ccccc3F)cc2)[C@@H](CO)N1C(=O)C1CC1", "activity change, negative = toxicity": "-6.85%"}, {"smiles": "CCCNC(=O)C1(C)CCCN(Cc2ccc(C#N)cc2)C1", "note": "(stereo not drawn)", "activity change, negative = toxicity": "-0.631%"}, {"smiles": "O=C(c1cc(-c2cccs2)on1)N1CCCc2ccccc21", "activity change, negative = toxicity": "4.97%"}, {"smiles": "O=C1CCN(CCc2ccccc2)CCN1[C@H](COc1ccccc1)c1ccccc1", "activity change, negative = toxicity": "2.11%"}, {"smiles": "O=C1CN(C(=O)COC(=O)c2c(F)cccc2Cl)c2ccccc2N1", "activity change, negative = toxicity": "7.85%"}, {"smiles": "COc1ccc(NC(=O)COC(=O)c2c(C)noc2C)cc1Cl", "activity change, negative = toxicity": "-6.26%"}, {"smiles": "C[C@H]1[C@H](c2ccccc2)C[C@@H](C(=O)O)C1(C)C", "activity change, negative = toxicity": "2.3%"}, {"smiles": "COc1c(Cl)cc(Br)c(OC)c1C(=O)NC(=O)Nc1nc(C)cc(C)n1", "activity change, negative = toxicity": "-2.87%"}, {"smiles": "CCCc1nc2c(C)cc(Br)cn2c1Cc1ccc(OC)cc1C", "activity change, negative = toxicity": "-5.06%"}, {"smiles": "CCN(c1ccccc1)S(=O)(=O)c1ccc(C(=O)N2CCN(c3ccccc3F)CC2)cc1", "activity change, negative = toxicity": "-0.489%"}, {"smiles": "CCCN1C[C@H](C)[C@H](OC)CN(C)C(=O)c2cc(NS(=O)(=O)c3cn(C)cn3)ccc2OC[C@@H]1C", "activity change, negative = toxicity": "0.807%"}, {"smiles": "C#CCNC(=O)C[C@@H]1C[C@@]2(C(=O)OC)CCCCC=C2N(Cc2cccc3ccccc23)C1=O", "activity change, negative = toxicity": "0.38%"}, {"smiles": "COc1ccc2c3c([nH]c2c1)[C@H](CO)N(C(=O)c1ccccc1)CC31CN(S(=O)(=O)c2cccs2)C1", "activity change, negative = toxicity": "0.044%"}, {"smiles": "COc1cccc(S(=O)(=O)N2CC3(CN(C(=O)Nc4ccc(F)cc4)[C@H](CO)c4[nH]c5cc(OC)ccc5c43)C2)c1", "activity change, negative = toxicity": "-0.859%"}, {"smiles": "COc1ccccc1NC(=O)N1CCN(c2ccccn2)CC1", "activity change, negative = toxicity": "0.23%"}, {"smiles": "CCOC(=O)C[C@H]1c2ccccc2S(=O)(=O)N1c1ccccc1", "activity change, negative = toxicity": "7.34%"}]}]}
